{"source": "PubChem BioAssay AID686979", "about": "(National Center for Advancing Translational Sciences (NCATS), 2013)", "note": "The whole screen tested about 420,000 compounds, of which about 50,000 (12%) were called active. Entries that show only a call come without a potency. Not shown: some 26% with an inconclusive outcome. The call rests on the fitted dose curve; in most records, active means well fitted inhibition curve with a large enough effect; inconclusive means small, poorly fitted or top-dose-only effect; inactive means flat fitted curve, though single readings scatter. Only a selection was taken, and actives are over-represented in it overall. Potency means the concentration at half of the fitted maximal effect."}
{"test": "qHTS for Inhibitors of human tyrosyl-DNA phosphodiesterase 1 (TDP1): qHTS in cells in presence of CPT; further: nearly all actives have a fitted effect of over 55% in size", "details": "chicken DT40 Tdp1-/-;hTDP1 cells + 20 nM CPT, ATP luminescence, 48 h; series mostly up to 46.2 µM", "in_short": "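Cell growth measured by CellTiter-Glo luminescence after a minimum 48 h, 37 C compound exposure with 20 nM CPT in Tdp1-knockout DT40 cells stably expressing hTDP1, seeded 400/well; qHTS titration format.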"}
{"smiles": "O=C(CN1C(=O)NC2(CCCCCCC2)C1=O)NCc1ccc(F)cc1", "Potency": "16.4 µM (active)"}
{"smiles": "CC1COc2ccccc2N1C(=O)c1cccnc1Cl", "note": "(centres undefined)", "Potency": "inactive"}
{"smiles": "CSc1nsc(SCC(=O)Nc2cc(C(=O)O)ccc2C)n1", "Potency": "inactive"}
{"smiles": "CCOc1ccc(S(=O)(=O)NCCC(=O)NCC(C)(C)N2CCOCC2)cc1", "Potency": "inactive"}
{"smiles": "CC1CCCC(C)N1C(=O)COC(=O)c1ccccc1C(=O)c1ccccc1", "note": "(centres undefined)", "Potency": "inactive"}
{"smiles": "COc1cccc2c1C(=O)c1c(O)c3c(c(O)c1C2=O)CC(O)(C(C)=NNC(=O)c1ccc(Cl)c(Cl)c1)CC3OC1CC(N)C(O)C(C)O1", "note": "(centres undefined)", "Potency": "0.164 µM (active)"}
{"smiles": "COc1ccccc1NS(=O)(=O)c1ccc(C)c(C(=O)NNC(=O)c2csc(N3CCOCC3)n2)c1", "Potency": "inactive"}
{"smiles": "CCOC(=O)c1oc2c(CN3CCN(C)CC3)c(O)ccc2c(=O)c1-c1ccc(Br)cc1", "Potency": "inactive"}
{"smiles": "COc1ccc2oc(-c3ccc(C)c(NC(=O)c4sc5ccccc5c4Cl)c3)nc2c1", "Potency": "inactive"}
{"smiles": "COc1ccc(Cl)cc1NC(=O)COc1ccc2c(c1)OCO2", "Potency": "inactive"}
{"smiles": "CC(=O)OC[C@H]1O[C@@H](O[C@H]2[C@H](O)[C@@H](OC(=O)c3ccccc3C(=O)O)[C@H](O)O[C@@H]2COC(C)=O)[C@H](O)[C@@H](OC(=O)c2ccccc2C(=O)O)[C@@H]1O", "Potency": "inactive"}
{"smiles": "Cc1nc2nc(SCC(=O)NCc3ccco3)nn2c(C)c1Cc1ccccc1", "Potency": "inactive"}
{"smiles": "Cc1ccc(C(=O)Nc2c(C(=O)NC(C)(C)C)oc3ccccc23)cc1", "Potency": "20.6 µM (active)"}
{"smiles": "Cc1cccc(NC(=S)N2CCCC(c3nc4ccccc4[nH]3)C2)c1", "note": "(centres undefined)", "Potency": "inactive"}
{"smiles": "Cc1ccc(-n2ncc3c(N4CCN(c5ccc(F)cc5)CC4)ncnc32)c(C)c1", "Potency": "11.6 µM (active)"}
{"smiles": "CNC(=O)NC(=O)C(C)N1CCN(C/C=C/c2ccccc2)CC1", "note": "(centres undefined)", "Potency": "inactive"}
{"smiles": "CCOC(=O)[C@]12CCCC=C1N(CCC1=CCCCC1)C(=O)[C@H](CC(=O)N1CCOCC1)C2", "Potency": "inactive"}
{"smiles": "COc1cc(OC)cc(C(=O)NCCSCc2ccc(Cl)cc2)c1", "Potency": "inactive"}
{"smiles": "CN(C)C(=O)c1ccc(NC(=O)c2ccccc2-c2ccccc2)cc1", "Potency": "inactive"}
{"smiles": "COc1ccc(CNC(=O)CN(Cc2ccccc2Cl)C(=O)c2csnn2)cc1", "Potency": "inactive"}
{"smiles": "CCOCCc1nn2c(=O)cc(COC(=O)CNC(=O)c3ccc(C(C)(C)C)cc3)nc2s1", "Potency": "16.4 µM (active)"}
{"smiles": "Cc1ccc(N2CC(C(=O)NCCS(=O)(=O)N3CCN(c4ccccc4)CC3)CC2=O)cc1", "note": "(centres undefined)", "Potency": "inactive"}
{"smiles": "O=C(CN1CCCCCC1)Nc1ccc(Cl)cc1F", "Potency": "inactive"}
{"smiles": "Cc1cc2c(C)nc(N/N=C/c3ccccc3)nc2o1", "Potency": "inactive"}
{"smiles": "COc1ccc(CC2c3cc(OC)c(OC)cc3CC[N+]2(C)CCC(=O)OCCCCCOC(=O)CC[N+]2(C)CCc3cc(OC)c(OC)cc3C2Cc2ccc(OC)c(OC)c2)cc1OC", "note": "(centres undefined)", "Potency": "16.4 µM (active)"}
{"smiles": "Cc1ccccc1-n1cc(CNC(=O)C2CCC(=O)N(C3CC3)C2)cn1", "note": "(centres undefined)", "Potency": "inactive"}
{"smiles": "COc1cc(C2C3=C(CCCC3=O)OC3=C2C(=O)CCC3)ccc1OCC(=O)Nc1ccccc1", "Potency": "inactive"}
{"smiles": "C=CC(C1=CC(=O)C=CC1=O)c1ccc(O)cc1", "note": "(centres undefined)", "Potency": "1.64 µM (active)"}
{"smiles": "CCc1ccc(CN(C)C(C)C(=O)Nc2ccc(S(=O)(=O)N3CCCC3)cc2)cc1", "note": "(centres undefined)", "Potency": "18.4 µM (active)"}
{"smiles": "Cc1c(C(=O)Nc2cccc(Cl)c2)cn2c(nc3ccccc32)c1C#N", "Potency": "16.4 µM (active)"}
{"smiles": "CN(CC(=O)O)C(=O)c1ccccc1", "Potency": "inactive"}
{"smiles": "O=C(COc1ccc(NC(=O)c2ccccc2[N+](=O)[O-])cc1)c1ccc(F)cc1", "Potency": "inactive"}
{"smiles": "CC(C)C[C@H]1CNC(=O)C(=O)N1C[C@@H]1CCCN1C[C@H](Cc1ccccc1)N1C[C@H](CC(C)C)N(CC2CCCCCC2)C(=O)C1=O", "Potency": "inactive"}
{"smiles": "CCc1cc2c(cc3c(=O)n(CC(=O)N4CCN(c5cc(Cl)ccc5C)CC4)ncn32)s1", "Potency": "inactive"}
{"smiles": "COc1ccc(-c2nnc(NC(=O)CS(=O)(=O)c3ccc(Cl)cc3)o2)c(OC)c1", "Potency": "inactive"}
{"smiles": "CCOc1ccc(-n2c(SCC(=O)NCc3ccccc3)nc3n[nH]c(C)c3c2=N)cc1", "Potency": "9.2 µM (active)"}
{"smiles": "COc1ccc(-c2cn3nc(N4CCC(C(=O)Nc5cccc(C)c5C)CC4)sc3n2)cc1", "Potency": "20.6 µM (active)"}
{"smiles": "CC1CCc2sc(C(=O)NCC(c3ccco3)N3CCCCC3)cc2C1", "note": "(centres undefined)", "Potency": "16.4 µM (active)"}
{"smiles": "CCOC(=O)c1c(C)[nH]c(C)c1S(=O)(=O)N(C)CC(=O)Nc1ccccc1C", "Potency": "inactive"}
{"smiles": "N#Cc1c(N)nc2c(c1N)CC(C(F)(F)F)O2", "note": "(centres undefined)", "Potency": "inactive"}
{"smiles": "CCOc1ccc(N(CC(=O)NCC2CCCO2)S(=O)(=O)c2ccc(C)cc2)cc1", "note": "(centres undefined)", "Potency": "inactive"}
{"smiles": "CCC(CC)C(=O)N1CCN(c2cccc(C)c2C)CC1", "Potency": "14.6 µM (active)"}
{"smiles": "OCc1ccc(OCCCOc2cccc3cccnc23)cc1", "Potency": "inactive"}
{"smiles": "O=C(Nn1cnc2ccccc2c1=O)c1ccccc1", "Potency": "inactive"}
{"smiles": "O=C(COC(=O)C1CC2CCCC(C1)C2=O)NC(=O)c1ccccc1", "note": "(centres undefined)", "Potency": "inactive"}
{"smiles": "Cc1occc1C(=O)Nc1nnc(-c2ccncc2)s1", "Potency": "inactive"}
{"smiles": "COc1ccccc1NS(=O)(=O)c1ccc(C(=O)N2CCN(c3ccccc3O)CC2)cc1", "Potency": "18.4 µM (active)"}
{"smiles": "COc1ccc(OCc2cccc(C(=O)N3CCCC3)c2)cc1", "Potency": "inactive"}
{"smiles": "Cn1c(C(=O)N2CCC(C(N)=O)CC2)cc2c(=O)n(C)c3ccccc3c21", "Potency": "inactive"}
{"smiles": "O=C(Cc1c(O)c2ccccc2[nH]c1=O)NCc1ccccc1", "Potency": "inactive"}
{"smiles": "CN(Cc1ccccc1)C(=O)CCC1CCN(C(=O)c2ccco2)CC1", "Potency": "inactive"}
{"smiles": "COc1cccc(CNC(=O)CCC(=O)N2CC3CCCN3c3ccccc32)c1", "note": "(centres undefined)", "Potency": "14.6 µM (active)"}
{"smiles": "Cc1ccc(C(=O)NC(=S)NCCN2CCOCC2)cc1", "Potency": "inactive"}
{"smiles": "CC(=O)Nc1c(-c2ccc(C)cc2)nc2ccc(Cl)cn12", "Potency": "inactive"}
{"smiles": "COc1ccc(-c2ccc(CN3C(CC(C)C)C(=O)N(Cc4cn(CC5CCCCC5)nn4)CCS3(=O)=O)cc2)cc1", "note": "(centres undefined)", "Potency": "18.4 µM (active)"}
{"smiles": "NS(=O)(=O)c1ccc2nc(NC(=O)C3=COCCO3)sc2c1", "Potency": "inactive"}
{"smiles": "Cc1ccc(C(=O)NC2CCN(C(=O)Nc3ccccc3Cl)CC2)cc1", "Potency": "inactive"}
{"smiles": "Cc1nnc(SCC(=O)Nc2ccc(S(=O)(=O)Nc3ccc(Cl)nn3)cc2)s1", "Potency": "inactive"}
{"smiles": "COCCNC(=O)C(c1ccc(C)cc1)N(C(=O)CCC(=O)Nc1ccccn1)c1cccc(C)c1", "note": "(centres undefined)", "Potency": "inactive"}
{"smiles": "O=C(Cc1ccc(S(=O)(=O)N2CCOCC2)s1)N1CCN(c2ccc(C(F)(F)F)cc2[N+](=O)[O-])CC1", "Potency": "14.6 µM (active)"}
{"smiles": "CC(C)(C)C(=O)Nc1ccc(-c2cn3cccnc3n2)cc1", "Potency": "inactive"}
{"smiles": "CCN(CC)CCNCc1ccc(OCc2ccc(Cl)nc2)c(OC)c1", "Potency": "inactive"}
{"smiles": "Cn1nnnc1SCCNCc1ccc(Cl)c(Cl)c1", "Potency": "inactive"}
{"smiles": "Cc1noc(C)c1-c1cc(NCc2cccnc2)ncn1", "Potency": "inactive"}
{"smiles": "CC1(C(=O)O)CCC(C(=O)Nc2ccc(Cl)c(Cl)c2)C1(C)C", "note": "(centres undefined)", "Potency": "inactive"}
{"smiles": "CC1(C)O[C@H]2CC(=O)OCC23[C@H]2CC[C@@]4(C)[C@H](c5ccoc5)OC(=O)[C@H]5O[C@]54[C@]2(C)C(=O)C[C@@H]13", "note": "(some centres undefined)", "Potency": "inactive"}
{"smiles": "Cc1ccc(NC(=O)C(C)OC(=O)Cc2c[nH]c3ccccc23)cc1S(=O)(=O)N1CCOCC1", "note": "(centres undefined)", "Potency": "inactive"}
{"smiles": "Cc1ccc(CN2CCN(Cc3cccc(C)n3)CC2CCO)cc1", "note": "(centres undefined)", "Potency": "inactive"}
{"smiles": "CCOc1ccc(C(=O)Nc2ccc(S(=O)(=O)Nc3cc(C)on3)cc2)cc1", "Potency": "inactive"}
{"smiles": "COc1ccc(CNC(=O)CSc2n[nH]c(-c3ccc(F)cc3)n2)cc1", "Potency": "inactive"}
{"smiles": "CCOc1ccc(-c2nnn(CC(=O)N3CCN(c4ccc(F)cc4)CC3)n2)cc1OCC", "Potency": "inactive"}
{"smiles": "O=C(CCCOc1ccccc1)NNC(=O)c1ccc(Cl)cc1", "Potency": "inactive"}
{"smiles": "O=C(Nc1ccccc1Cl)O/N=C(/c1ccccc1)c1ccccn1", "Potency": "inactive"}
{"smiles": "Cc1nnnn1/C(=C\\c1ccccc1)C(=O)OCC(=O)N1CC2(C)CC1CC(C)(C)C2", "note": "(centres undefined)", "Potency": "13 µM (active)"}
{"smiles": "O=C(N/N=C/c1cccnc1)c1cc2ccccc2cc1O", "Potency": "inactive"}
{"smiles": "COc1ccccc1-c1cc2nc(C)c(CCC(=O)O)c(C)n2n1", "Potency": "inactive"}
{"smiles": "COP1(=O)C[C@@H](O)[C@@H](O)[C@@H](COCc2ccccc2)O1", "note": "(some centres undefined)", "Potency": "inactive"}
{"smiles": "CS(=O)(=O)N1CCC2(CC1)CN(Cc1ccccc1)C2", "Potency": "inactive"}
{"smiles": "CC(=O)c1ccc(NC(=O)Cn2c(=O)oc3ccccc32)cc1", "Potency": "inactive"}
{"smiles": "CCOc1ccc(C2=CC(c3ccccc3)n3ncnc3N2)cc1", "note": "(centres undefined)", "Potency": "inactive"}
{"smiles": "Cc1ccnc(NS(=O)(=O)c2ccc(NC(=O)c3ccc(S(=O)(=O)N(C)C)cc3)cc2)n1", "Potency": "inactive"}
{"smiles": "CCOC(=O)c1cnn2c(SC)ncnc12", "Potency": "inactive"}
{"smiles": "O=C1C[C@@H]2c3c(cccc3CN1Cc1ccccc1)C[C@@H](O)[C@H]2O", "Potency": "inactive"}
{"smiles": "COc1ccc(-c2c(C(C)=O)c(C)nc3sc4c(=O)n(-c5ccc(C)cc5)nnc4c23)cc1", "Potency": "inactive"}
{"smiles": "O=C(Oc1ccccc1)c1ccc2nccnc2c1", "Potency": "inactive"}
{"smiles": "COc1ccc(NC(=O)COC(=O)c2ccc(NS(=O)(=O)/C=C/c3ccccc3)cc2)cc1", "Potency": "inactive"}
{"smiles": "O=C(CSc1nnc(-c2ccccc2O)o1)NC1CCCCC1", "Potency": "inactive"}
{"smiles": "COc1ccc(OC)c(NC(=O)c2ccc3c(c2)CCN3S(C)(=O)=O)c1", "Potency": "inactive"}
{"smiles": "CCOc1ccc(NC(=O)CN(C)C(=O)Cn2c(=O)cnc3ccccc32)cc1OCC", "Potency": "inactive"}
{"smiles": "CN1C(=O)CC(c2ccccc2)C1=O", "note": "(centres undefined)", "Potency": "inactive"}
{"smiles": "O=C(COC(=O)c1ccc(F)cc1)Nc1nc2ccc([N+](=O)[O-])cc2s1", "Potency": "inactive"}
{"smiles": "O=S(=O)(c1ccc(F)cc1)N1CCN(Cc2ccccc2C(F)(F)F)CC1", "Potency": "inactive"}
{"smiles": "Cc1ccc(C2=Nc3c(ccc4ccccc34)C(c3ccncc3)=NN2)cc1", "Potency": "18.4 µM (active)"}
{"smiles": "COC(=O)c1ccc(NC(=O)c2cc3c(CO)cnc(C)c3oc2=Nc2cccc(C(N)=O)c2)cc1", "Potency": "inactive"}
{"smiles": "CCOC(=O)C1CCN(C(=O)COC(=O)C2CCN(S(=O)(=O)c3ccc4c(c3)OCCO4)CC2)CC1", "Potency": "inactive"}
{"smiles": "CCOc1ccc(CCN2C(=O)C(=O)N([C@@H](CC(C)C)CN3CCC[C@H]3CN3C(=O)C(=O)NC[C@@H]3Cc3ccccc3)C[C@@H]2CC(C)C)cc1", "Potency": "inactive"}
{"smiles": "O=C(OCCN1CCOCC1)C1(c2ccccc2)CCCCC1", "Potency": "inactive"}
{"smiles": "CSc1nc(O)c(Cc2ccccc2)c(=O)[nH]1", "Potency": "inactive"}
{"smiles": "Cc1ccccc1NC(=O)N1CCCC1C(=O)NCc1ccccc1", "note": "(centres undefined)", "Potency": "inactive"}
{"smiles": "COc1ccc(CNC(=O)CCC(=O)Nc2nnc(C(C)C)s2)cc1", "Potency": "inactive"}
{"smiles": "COc1cccc(N2CC(C(=O)NCc3n[nH]c(=O)c4ccccc34)CC2=O)c1", "note": "(centres undefined)", "Potency": "inactive"}
{"smiles": "CCOC(=O)C1=CCC(c2ccc(F)cc2)N(S(=O)(=O)c2ccc(C)cc2)C1", "note": "(centres undefined)", "Potency": "16.4 µM (active)"}
{"smiles": "CC(=O)N1c2ccc(S(=O)(=O)N3CCCC(C(=O)Nc4cccc(Cl)c4)C3)cc2CC1C", "note": "(centres undefined)", "Potency": "16.4 µM (active)"}
{"smiles": "CCOP(=O)(OCC)C(Nc1ccc([N+](=O)[O-])cc1)c1ccc(Cl)cc1", "note": "(centres undefined)", "Potency": "inactive"}
